The test has as its system MDA-MB-468 breast. Briefly: NCI-60 one-dose screen, 48 h (100 = growth as untreated, 0 = no growth, -100 = all killed). The following applies: 10 µM unless noted.

Structures are written as SMILES. Where “and” joins values, the source holds several entries; their conditions need not be identical. Equal entries are not always repeated. This is part of a sample that, as a whole, favours compounds with a hit. Of some 83,000 tested, about 20% had one in any assay.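 A percent growth of 40 corresponds to 60% growth inhibition; 0 means no net growth; -100 means all cells died. Active threshold: below 10.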 Calls of active or inactive are those of the source.

Turning to `CCCSC1=NC2C(N(CC)C(=O)N2CC)N1/N=C/C=C/c1ccccc1[N+](=O)[O-]` (stereo unspecified), the growth was 29.9% (inactive). In the case of `O=C(N/N=C/c1ccc2c(c1)OCO2)c1ccncc1` it was 116% (inactive) and 124% (inactive); in that of `Nc1n[nH]c2cccc(C#Cc3cccc(NC(=O)c4cc(N5CCOCC5)cc(C(F)(F)F)c4)c3)c12`, 85.6% (inactive). For the molecule `COC(=O)C[C@@H]1CC=CC(=O)/C1=C(O)/C=C/c1ccccc1`, the growth was -85.5% (active). As for `Cc1c(-c2nc3ccc(F)cc3c(=O)[nH]2)c2ccccc2n1C`, the growth is 6.2% (active).

Take `C[C@H]1[C@H]2[C@H]3CC[C@@H]4[C@@]5(C)CC[C@H](O)C(C)(C)[C@@H]5CC[C@@]4(C)[C@]3(C)CC[C@]23CO[C@]1(C)[C@@H](C(=O)/C=C\c1ccco1)C3`: the growth is 19.3% (inactive). Consider `CCCCCCCC/C=C\CCCCCCCCOc1ccccc1CC(=O)NCC[N+]1(C)CCOCC1`, for which the growth is 65.3% (inactive). As to `COc1ccc(-c2cc(-c3cccs3)n(N=O)c(=O)c2C#N)cc1`, the growth is 99.5% (inactive).

`C/C=C/C(N)=O`: the growth was 101% (inactive). To `Cc1[nH]c2ccc(F)cc2c1CCNC(=O)C1CCN(C(=O)c2ccccc2)C1` (stereo unspecified) belongs 86.8% [25 µM] (inactive); to `O=C(Cn1nnc2ccccc21)N/N=C/c1c[nH]c2ccccc12`, 34.5% (inactive); to `CCCCCCn1c(=N)n(CC(O)COc2cccc(C)c2)c2ccccc21` (stereo unspecified), -68.7% (active). For `C/C=C1\SC(=S)NC1=O`, the growth was 114% (inactive).

`CCCCCCCCCc1ccc(OC(C)=O)cc1`: the growth was 104% (inactive). With `CCN(CC)c1cc(/C=C/c2ccc(OC)c(OC)c2)nc2cc(F)c(F)cc12`, the growth was -32.6% (active).

With `CCOC(=O)C1=C(C)NC(C)=C(C(=O)OCc2ccccc2)C1c1cccc(C#N)c1` (stereo unspecified), the growth was 16% (inactive). Turning to `O=C(NCCc1ccccc1)/C(=C\c1ccc(Cl)cc1Cl)NC(=O)c1ccccc1`, the growth is 95.1% (inactive). Regarding `COc1cc(C(=O)c2cc(C)c3[nH]c4ccc(O)cc4c3c2C)cc(OC)c1OC`, the growth is -22.7% (active).

Regarding `COc1cccc(-c2nn(-c3ccccc3)cc2-c2ccnc(NCCNC(=O)Nc3ccc(Cl)c(Cl)c3)c2)c1`, the growth was -17.4% (active).

Consider `CCSc1ccc([C@@H]2[C@@H](O)C(=O)N2c2cc(OC)c(OC)c(OC)c2)cc1`, for which the growth is 40.2% (inactive). For `CCCC(=O)Oc1ccc(/C(=C(/CC)Cc2ccccc2)c2ccc(OCCN3CCCC3)cc2)cc1`, the growth was 42.8% (inactive). Turning to `CC/C(=C(/c1ccc(Cl)cc1)c1ccc(OCCCN(C)C)cc1)c1ccc(OC)cc1`, the growth is 51.7% (inactive). For `COc1ccc2c(O)c(/C=C3\N=Nc4nc(C)ccc43)oc2c1CC1CCNCC1`, the growth was 0.98% (active). On to `CCOC(=N)c1ccc(C(=N)OCC)cc1`, for which the growth is 106% (inactive). In the case of `Cc1ccc(/C=C(\C#N)n2nnc3cc(F)c(F)cc32)cc1` it was 17.3% (inactive); in that of `CCCCCCCCCCCCCCCCCCOc1ccccc1CC(=O)OCC[N+]1(C)CCCCC1`, -10.3% (active); in that of `CCN(CC)c1ccc(Nc2ccc(CC(=O)c3ccccc3)cc2)cc1`, 85.2% (inactive). As to `CC1(C)[C@@H](OC(=O)CCC(=O)O)CC[C@]2(C)[C@H]3C(=O)C=C4[C@@H]5C[C@@](C)(C(=O)O)CC[C@]5(C)CC[C@@]4(C)[C@]3(C)CC[C@@H]12`, the growth was -0.77% (active). To `COc1cc(-c2nc3occn3c2-c2ccnc(NCCCNS(=O)(=O)c3ccc(O)cc3)n2)ccc1F` belongs 91.4% (inactive).

Consider `O=C(/C=C/c1cccc(Cl)c1)c1ccccc1`, for which the growth is 82.8% (inactive) and 74.6% (inactive). Regarding `CCCCNc1ccc(Nc2ccccc2)cc1`, the growth is 11.4% (inactive). As to `O=C1OC(c2ccccc2)=N/C1=C\c1ccc([N+](=O)[O-])cc1`, the growth is 94.6% (inactive). Regarding `Cc1c(C(=O)Nc2nc(-c3ccccc3)cs2)nnn1-c1ccccc1Br`, the growth is -1.78% [50 µM] (active).

With `C=CCN1C=CC(=O)[C@H](O[Si](C)(C)C(C)(C)C)[C@@H]1/C=C/c1ccccc1`, the growth was -72.9% [100 µM] (active). Regarding `COc1cc(/C=C2\SC(=S)N(/C=C/c3nc4ccccc4[nH]c3=O)C2=O)cc(OC)c1OC`, the growth is 81.2% (inactive). On to `CC1=C(C(=O)OC(C)C)C(c2ccc3c(c2)OCO3)NC(=S)N1` (stereo unspecified), for which the growth was 115% (inactive). In the case of `COc1ccc(C(=O)n2nc(/C=C/c3ccc(O)c(OC)c3)cc2/C=C/c2ccc(O)c(OC)c2)cc1` it was -8.43% (active); in that of `CN(C)CCCN1c2ccccc2CCc2ccc(Cl)cc21`, -21.6% (active); in that of `Cc1cc(N2CCN(C)CC2)nc(NCc2cc(Nc3ccnc4cc(Cl)ccc34)ccc2F)n1`, -60.4% (active). As to `CC(C)Cc1ccc(C(C)C(=O)NCc2ccc(Cn3c(=O)sn(CCCI)c3=O)cc2)cc1` (stereo unspecified), the growth was 64.3% (inactive) and -91.8% (active). Take `CCOC(=O)C(Cc1ccccc1)n1c(O)c(C=Nc2ccc(C(=O)OCCN(CC)CC)cc2)sc1=O` (stereo unspecified): the growth was 82.6% (inactive). As to `C#CCOc1ccc(C2=NN(CC3CC3)C3N=C(Cl)c4ncn(CC5CC5)c4N23)cc1OCC#C` (stereo unspecified), the growth was 66.2% (inactive). For `CN(C)c1ccc2nc3ccc(=[N+](C)C)cc-3oc2c1`, the growth is -15.4% (active).

Regarding `Cc1cccc(NC(=O)N/C(N)=N/c2nc3ccccc3s2)c1`, the growth is 17.8% (inactive). Turning to `Cc1cccc(NC(c2cc3cccc4ccc5cccc2c5c43)c2nnnn2C(C)(C)C)c1C` (stereo unspecified), the growth was -10.3% (active).

As to `C#CC(=O)/C=C/CCCCCCC#CC(=O)CCC(=O)C#CCCCCCC/C=C/C(=O)C#C`, the growth is -10% (active). As to `O=C(C(=O)c1ccc2c(c1)OCO2)c1ccc2c(c1)OCO2`, the growth is 96.9% (inactive). On to `CCN(CC)CCCC(C)Nc1ccnc2ccc(Oc3ccccc3)cc12` (stereo unspecified), for which the growth was 54.7% (inactive). To `O=C(Nc1cccc([N+](=O)[O-])c1)c1ccc2ccccc2c1O` belongs 52.4% (inactive); to `COc1ccc(NC2=C(Cl)C(=O)C(C)=C(C)C2=O)cc1`, -38.4% (active); to `COc1ccc(-c2nc(SCCC(C)C)nc(N/N=C\c3cccc(Cl)c3)c2C#N)cc1`, 95.9% (inactive).

Turning to `CCCCCCCCCCCCCCCCCCNC(=O)[C@H]1CSC(c2cccs2)N1` (stereo partly specified), the growth was 60.8% (inactive). Consider `CN1CCN(CCCOc2cccc3nc(Nc4cc(Cl)cc(Cl)c4)ccc23)CC1`, for which the growth is -52.6% (active). For the molecule `c1ccc(-c2cc(-c3cc(-c4ccccc4)on3)no2)cc1`, the growth is 84.9% (inactive). In the case of `CC(C)=CC/C=C(/C)[C@H]1CC[C@]2(C)[C@@H]1CC[C@@H]1[C@@]3(C)CCCNC(C)(C)[C@@H]3CC[C@]12C` it was -50.1% [100 µM] (active); in that of `CCOC(=O)C#Cc1c(CC(=O)OCC)nnn1[C@H]1O[C@@H](CO)[C@@H]2OC(C)(C)O[C@@H]21`, 10.6% (inactive).

Regarding `CN(C)CCS(=O)(=O)CCN(C)C`, the growth is 105% (inactive). Take `COC(=O)Nc1nc2ccc(C(=O)c3ccc(F)cc3)cc2[nH]1`: the growth is 25.9% (inactive). For `COc1cc(/C=N/Nc2nc3c([nH]2)c(=O)n(C)c(=O)n3C)ccc1O`, the growth is 103% (inactive) and 122% (inactive).

Consider `CNC(=S)NNC(=O)C1CC1`, for which the growth was 108% (inactive). In the case of `CCCSc1nc2ccc(C)cc2cc1/C=[N+](\[O-])c1ccccc1` it was 88.4% (inactive); in that of `COc1ccc(/C=C(\C#N)c2cc(OC)c3c(c2)OCO3)cc1`, -4.06% (active); in that of `N#Cc1c(-c2ccc(Cl)cc2)nc(SCc2ccc(F)cc2)nc1N1CCNCC1`, -62.5% (active). `Cc1cccc2c1NC(=O)[C@@]21[C@H](C(=O)c2ccccc2)[C@]2(C(=O)Nc3ccccc32)[C@H]2CCCN21`: the growth is 22.2% [100 µM] (inactive). For `CN(C)CCCn1c2c(c3cnccc3c1=O)C(=O)c1ccccc1-2`, the growth was -1.59% (active). Regarding `CC(C)(C)[C@H](OCc1cn([C@H]2C[C@@H](O)[C@@H](CO)O2)c(=O)[nH]c1=O)c1ccc(C#Cc2ccccc2)cc1[N+](=O)[O-]`, the growth is 68.2% (inactive). Turning to `CCCCCCCCCCCCCCCCCC1=NCCCN1CCO`, the growth is 110% (inactive). For `COC(=O)[C@]12CC[C@@H](C)[C@H](C)[C@@H]1C1=CC[C@@H]3[C@@]4(C)C=C(O)C(=O)[C@@]5(C)COC(=C54)C[C@@]3(C)[C@]1(C)CC2`, the growth is -57.7% (active). Take `C=CC(=O)Nc1cccc(-c2nc(SC)nc(NCc3ccccc3)c2C#N)c1`: the growth is 52.1% (inactive).

For the molecule `CN(C)c1ccc(C2CC(c3ccccc3)=NN2/C=C2\SC(=O)NC2=O)cc1` (stereo unspecified), the growth is 100% (inactive).

Regarding `C=CC(=O)NC(=O)Nc1ccccc1Cl`, the growth is 30.4% (inactive). In the case of `CCCCCCCC/C=C\CCCCCCCCOc1cccc(CC(=O)NCC[N+](C)(C)C)c1` it was 93.1% (inactive); in that of `CCOC(=O)c1cc(C(=O)c2cc(OC)cc(OC)c2)n2ccc3ccccc3c12`, 74.5% (inactive). Take `O=C(OC(CO)C(=O)NC12CC3CC(CC(C3)C1)C2)c1ccc(Cl)cc1` (stereo unspecified): the growth was 95.3% (inactive).

For the molecule `COc1ccc(C)cc1OC`, the growth is 137% (inactive). In the case of `Cn1c2ccc(Br)cc2c2c3c(c4c5ccccc5[nH]c4c21)C(=O)N(O)C3=O`, the growth was -52.5% (active).

`COC(=O)[C@]12CC[C@@H](C)[C@H](C)[C@@H]1C1=CC(=O)[C@@H]3[C@@]4(C)C[C@@H](O)[C@H](O)[C@@]5(C)COC(=C45)C[C@@]3(C)[C@]1(C)CC2`: the growth is 44.2% (inactive). To `CN(C)CCOc1ccccc1NC1=C(Cl)C(=O)C(Nc2ccccc2OCCN(C)C)=C(Cl)C1=O` belongs -53.6% (active).

`CN1CCN(Cc2ccc(NC(=O)c3cncc(C#Cc4cnc5ccc(OCC(F)F)nn45)c3)cc2C(F)(F)F)CC1`: the growth was -65.5% (active).

With `COc1cc(/C=C\c2cc(/C=C\c3ccc(O)c(OC)c3)n(C(=O)COc3ccc(Cl)cc3Cl)n2)ccc1O`, the growth was 12.5% (inactive).

Take `COc1cc(-c2nn(-c3ccc(NC(=O)c4ccc(Cl)c(C(F)(F)F)c4)cc3)cc2-c2ccncc2)ccc1Cl`: the growth is 26% (inactive).

(Values after PubChem BioAssay (NCI).)
